Test results from PubChem BioAssay AID1259376 (The Scripps Research Institute Molecular Screening Center, 2018).
In all, about 4,700 compounds went through this assay and about 360 (7.7%) were called active. The entries come from a sample that favours actives as a whole. Values without a mark were called inactive.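 How the source made its calls: active means inhibition above a cutoff derived from the DMSO control wells (cut at about 30% in these data); inactive means the rest.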

experiment: bead signal artefacts at single dose – biochemical, AlphaScreen, triplicate, counter-screen for MITF inhibitor project (AID 1259376); settings: LysRS AlphaScreen counterscreen, signal interference, at 2.6 µM, stronger effect = higher value

Row | Compound | inhibition
1 | COc1cccc(CN2CCN(Cc3ccccc3F)CC2)c1 | 16.6%
2 | COc1ccccc1CN1CCN(C(=O)Cc2ccccc2)CC1 | 7.15%
3 | CCN1CCc2nc3ccccc3c(C(=O)O)c2C1 | 4.31%
4 | COc1ccc(CN2CCN(C(C)C)CC2)cc1 | 10.5%
5 | COc1cc(NC(=O)CCc2nc(C3=CCN(C)CC3)no2)cc(OC)c1OC | 34.2% (active)
